Experimental findings from the supplement of paper PMC13380429 are described below.

This assay relates to Vero E6 infected with SARS-CoV-2. The assay can be described thus: morphology score (similarity to uninfected cells); higher = more like uninfected cells. Particulars: 24 h.
Compound `Oc1c(CN2CCCC2)cc(COCc2ccccc2)c2cccnc12` (10 µM) returned a morphology score of 0.0259.
The result for `Cc1noc(C)c1-c1ccc(-c2cc(C(N)=O)c(NC(N)=O)s2)c(O[C@H]2CCNC2)c1` (10 µM) reads 0.0267; that for `Cc1cc(C(N)=O)ccc1-n1c(CCC(=O)O)ccc1-c1ccc(-n2ccnc2)cc1` (10 µM), 0.066; that for `O[C@H]([C@H](O)[C@@H]1CO1)[C@H]1CO1` [dianhydrogalactitol] (10 µM), -0.0725.
As for `O=c1ccc2ccccc2o1` [coumarin] (10 µM), the figure is 0.114; as for `CCCCOc1ccc(-c2cncc(C(=O)NCc3cccnc3N3CCOCC3)c2)cc1Cl` (10 µM), -0.147; as for `O=C(O)C(Cc1ccccc1[N+](=O)[O-])=NNc1nc(-c2ccc(Cl)c(Cl)c2)cs1` (10 µM), 0.23.
Compound `COc1cc2c(cc1OC)-c1cc3ccc(OC)c(OC)c3c[n+]1CC2` [palmatine-chloride] (10 µM) yielded a morphology score of 0.189.
For the compound `O=C1NC(=O)c2cc(Nc3ccc(F)cc3)c(Nc3ccc(F)cc3)cc21` (10 µM), the morphology score was found to be 0.329.
The result for `CNC[C@H](O)c1cccc(O)c1` [phenylephrine] (10 µM) reads -0.0115.
The result for `O=C1Nc2ccc(Cl)cc2[C@@](C#CC2CC2)(C(F)(F)F)O1` [efavirenz] (10 µM) reads 0.0664.
As for `CCN(CC)CCNC(=O)COc1ccc(OC)cc1` [mefexamide] (10 µM), the figure is 0.0556; as for `Cc1c(N)nc([C@H](CC(N)=O)NC[C@H](N)C(N)=O)nc1C(=O)N[C@H](C(=O)N[C@H](C)[C@@H](O)[C@H](C)C(=O)N[C@H](C(=O)NCCc1nc(-c2nc(C(=O)NCCC[S+](C)C)cs2)cs1)[C@@H](C)O)[C@@H](OC1OC(CO)C(O)C(O)C1OC1OC(CO)C(O)C(OC(N)=O)C1O)c1cnc[nH]1` (stereo not given in full) [bleomycin] (10 µM), 0.0285.
The compound `NCCCNCCSP(=O)(O)O` [amifostine] (10 µM) returned a morphology score of 0.164.
As for `CCCCCCCCOc1ccccc1C(=O)Nc1ccc(C(=O)OCC[N+](C)(CC)CC)cc1` [otilonium] (10 µM), the figure is 0.299; as for `COc1ccc(S(=O)(=O)N2c3ccc(Cl)cc3[C@](O)(c3ccccc3Cl)[C@@H]2C(=O)N2CCC[C@H]2C(N)=O)cc1OC` [relcovaptan] (10 µM), -0.0372.
The compound `C#C[C@]1(OC(C)=O)CC[C@H]2[C@@H]3CCC4=CC(=O)CC[C@@H]4[C@H]3CC[C@@]21C` [norethindrone-acetate] (10 µM) gave a morphology score of -0.146.
`COc1cc2nccc(Oc3ccc(NC(=O)Nc4ccc(F)cc4F)c(F)c3)c2cc1OC` (10 µM) showed a morphology score of 0.12.
As for `CC(=O)Nc1ccc(NC(=S)NC(=O)c2ccc(C(C)(C)C)cc2)cc1` [tenovin-1] (10 µM), the figure is -0.0316.
The compound `Oc1ccc2ccccc2c1` [beta-naphthol] (10 µM) had a morphology score of -0.0489.
As for `COc1ccc(NS(=O)(=O)c2ccc(/N=N/c3ccc(O)c(C(=O)O)c3)cc2)nn1` [salazodine] (10 µM), the figure is 0.0596.
The result for `CN(C)CCN(C)CCc1ccc(Cl)c(Cl)c1` (10 µM) reads 0.208; that for `COc1cc(C(=O)NCC2(N(C)C)CCCC2)cc(OC)c1OCc1ccccc1` (10 µM), 0.334.
The compound `Nc1ccn(C[C@@H](CO)OCP(=O)(O)O)c(=O)n1` [cidofovir] (10 µM) had a morphology score of 0.0279.
As for `O=C(/C=C/c1ccc2ccc(C(F)(F)F)cc2n1)c1ccncc1` (10 µM), the figure is 0.389; as for `O=C1OCCN1/N=C/c1ccc([N+](=O)[O-])o1` [furazolidone] (10 µM), 0.0225.
As for `CCN(C(=O)c1c(O)c2c(Cl)cccc2n(C)c1=O)c1ccccc1` [laquinimod] (10 µM), the figure is 0.168; as for `CCCCC/C=C\C=C\CCCCCCCCC(=O)O` [trans-10,cis-12-conjugated-linoleic-acid] (10 µM), 0.0778; as for `C[N+]12CCC(CC1)C(OC(=O)C(O)(c1ccccc1)c1ccccc1)C2` (stereo not given) [clidinium] (10 µM), -0.064.
The result for `CCCCNc1cc(C(=O)O)cc(S(N)(=O)=O)c1Oc1ccccc1` [bumetanide] (10 µM) reads 0.0462; that for `COc1cc2ncn(-c3cc(OCc4ccccc4C(F)(F)F)c(C(N)=O)s3)c2cc1OC` (10 µM), -0.0651.
Consider `O=C(NO)C1(CS(=O)(=O)c2ccc(Oc3ccc(Cl)cc3)cc2)CCOCC1` (10 µM), for which the morphology score amounted to 0.0418.
As for `CC(=O)OCC1=C(C(=O)O)N2C(=O)[C@@H](NC(=O)CS/C(=N/C(C)C)NC(C)C)[C@H]2SC1` [cefathiamidine] (10 µM), the figure is 0.162; as for `Cn1c(=O)c2c(ncn2CC(=O)O)n(C)c1=O` [acefylline] (10 µM), 0.124; as for `Oc1cc2c(cc1O)CN(C(=S)NCCc1ccc(Cl)cc1)CCC2` [capsazepine] (10 µM), -0.103.
The result for `OCCCCO` [1,4-butanediol] (10 µM) reads 0.0223; that for `COc1ccc2[nH]c([S+]([O-])Cc3ncc(C)c(OC)c3C)nc2c1` (stereo not given) [omeprazole] (10 µM), 0.0924; that for `CCc1ccc(OCc2ccccc2C(=O)Nc2ccc3nc(C)cc(N)c3c2)cc1` (0.833333 µM), 0.313.
As for `N#Cc1cc(F)cc(-c2nc(-c3ccc(F)cn3)no2)c1` (10 µM), the figure is 0.136.
`COc1cc2c(cc1OC)CC(=O)N(CCCN(C)C[C@H]1Cc3cc(OC)c(OC)cc31)CC2` [ivabradine] (10 µM) displayed a morphology score of 0.15.
